Bioassay records deposited in PubChem BioAssay by National Center for Advancing Translational Sciences (NCATS).
HEK293 tox: kills HEK 293 cells. 94,000 tested, 6.6% active. Potency, µM (series often up to 115 µM), for inactives: at the highest dose activity change, negative = cytotoxicity, most hits filed as inhibitors. AID 1345083. HEK 293 viability, ATP luminescence (CellTiter-Glo), 48-72 h; further: nearly all actives have a fitted effect of over 60% in size
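HEK 293 seeded at 250 cells/well receive compound via pintool. After 48 or 72 hr at 37 degree Celsius, 5% CO2 and 95% humidity, CellTiter-Glo is dispensed and luminescence read following 10 min at room temperature.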
GPT2 inh: GPT2 alanine aminotransferase inhibition. Q8TD30. Recombinant GPT2, coupled pyruvate oxidase/HRP Amplex Red fluorescence. Potency, µM (doses to about 57.7 µM), for the others: at the top dose activity change, negative = inhibition, most hits filed as inhibitors. 100,000 tested, 0.25% active. AID 1671188; further: nearly all actives have a fitted effect of over 60% in size
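Inhibition is scored from Amplex Red fluorescence generated when pyruvate oxidase and HRP act on pyruvate released by GPT2. Reactions contain 10ng/uL enzyme, 250uM a-KG and 2mM L-alanine and run 30 min at room temperature.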
3T3 cytotox: NIH 3T3 cell cytotoxicity; NIH 3T3 viability, CellTiter-Glo ATP luminescence, 48-72 h; Potency, µM (highest dose often 96.7 µM), inactives show at the highest dose activity change, negative = cytotoxicity, usual class: inhibitors; 94,000 tested, 4.3% active; AID 1345082; further: nearly all actives have a fitted effect of over 55% in size
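Mouse fibroblast NIH 3T3 cells, 400 per well, received compound via pintool and were incubated for 48 or 72 hr prior to CellTiter-Glo ATP luminescence measurement.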
hNpr1 antagonist: blocks ANP-stimulated signaling of human Npr1 receptor. AID 1347048. P16066. Potency, µM (doses to about 46.3 µM), for the others: at the highest dose activity change, negative = inhibition, usual class: inhibitors. 76,000 tested, 1.6% active. HEK293 hNpr1 GloSensor cGMP, ANP-stimulated luminescence; calls by dose curve; further: nearly all actives have a fitted effect of over 60% in size
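Compound pre-incubated 30 min at room temperature on GloSensor-loaded HEK293 cells stably carrying hNpr1 and the pGS-40F cGMP biosensor. Stimulation uses hNppA at 0.1 nM final; luminescence is taken at baseline and 20 min post-agonist.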
FLuc inh: Photinus pyralis luciferase inhibition. purified P. pyralis luciferase, luminescence, biochemical. P08659. AID 1347043. Potency, µM (series often up to 115 µM), usual class: inhibitors. 76,000 tested, 2.5% active; further: nearly all actives have a fitted effect of over 65% in size
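Purified 10nM P. pyralis luciferase with 10uM D-luciferin and 10uM ATP in 50mM Tris acetate pH 7.5, 10mM Mg acetate, 0.01% Tween-20, 0.05% BSA. qHTS titration; luminescence read by CCD imager.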
* hit, by the source's call; i = inactive; ? = inconclusive; . = no result shown; [ ] = another dose, or the depositor's remark. Hits are enriched below; roughly 10% of the tested compounds scored in any of these assays. Unless noted, the call rests on the fitted dose curve; in most records, active means well fitted curve in the direction sought with a large enough effect; inconclusive means small, poorly fitted or top-dose-only effect, or another doubt; inactive means no such curve, though single readings can be large; an effect the other way counts as inactive or inconclusive. On the % scale 0 is the no-effect control and ±100 the full control effect; potency means the concentration at half of the fitted maximal effect.

SMILES	HEK293 tox	GPT2 inh	3T3 cytotox	hNpr1 antagonist	FLuc inh
COc1ccc(C(=O)Nc2ccc(-c3noc([C@@H]4CCCN4Cc4ccc(Cl)cc4)n3)cn2)cc1	?	-14%	?	?	i
O=C(c1ccc2ncccc2c1)N1CCC2(CC1)Nc1ccccc1NC2=O	89µM*	-29%	-30%	-2%	i
O=C1Nc2ccc(-c3ccc(Cl)cc3)cc2C(=O)N2CCN(C(=O)c3cccnc3)C[C@H]12	45µM*	-6%	?	2%	i
COc1ccc(-c2cnc3[nH]cc(CC(=O)N(C)C)c3c2)cc1	?	i	13µM*	?	22µM*
CCCn1cc(-c2ccnc(NCc3cccc(C)c3)n2)c(C)n1	?	i	?	8%	i
COc1ccccc1Nc1ccnc(N2CCN(C(=O)c3ccccc3F)CC2)n1	45µM*	-7%	?	.	.
CNC(=O)c1cc(C2CC2)nc2onc(C3CCCN(C(=O)c4ccccc4F)C3)c12 (centres undefined)	?	.	-16%	.	.
COCC1CN(C(C)=O)CC12CCN(C(=O)c1cc3ccccc3[nH]1)CC2 (centres undefined)	0%	-8%	-15%	-12%	?
Cc1cccc(CNC(=O)c2cc3c(=O)[nH]c(C)cn3n2)c1	?	i	-8%	24%	?
Cc1ccc(-c2ncc(C(=O)Nc3ccccc3Cl)c(-c3ccncc3)n2)cc1	10%	i	-3%	-1%	i
COc1cccc(C(=O)N(C)Cc2ccccc2C(F)(F)F)c1	100µM*	i	?	0%[70.6 µM]	i
O=C(c1ccc(Cl)cc1)N1CCOCC2(C1)CN([S+](=O)([O-])c1ccccc1)C2	?	-3%[88.5 µM]	50µM*	1%[70.6 µM]	i
CCOC(=O)C1CCN(C(=O)c2cn3cc(-c4ccc(OC)cc4)sc3n2)CC1	?	i	?	.	.
CCS(=O)(=O)N1CCN(c2ccc(Nc3ncc(C(N)=O)c(NC4CC4)n3)cc2)CC1	.	i	.	.	.
O=C(c1ccccn1)N1CCc2nc(C3CC3)nc(-c3ccc(Cl)cc3)c2C1	-5%	3%	32µM*	.	.
COc1ccc(-n2c(=O)c3c(n2Cc2ccccc2)CN(C(=O)COc2ccccc2)CC3)cc1	-7%	i	40µM*	-3%	i
Cc1nnc2ccc(N3CCC(NC(=O)NC4CCCC4)C3)nn12 (centres undefined)	-10%[172 µM]	.	-4%[138 µM]	.	.
CC(C)N1CCC(N2CCCC2C(=O)Nc2cccc(-n3cccn3)c2)CC1 (centres undefined)	i	-6%	-11%	-1%	i
COc1ccc(NC(=O)Cn2c(N3CCc4ccccc4C3)nc(C)cc2=O)cc1Cl	40µM*	i	35µM*	-6%	i
COc1cc(OC)cc(C(=O)N2CCC[C@H]2c2nc(-c3ccc(OC)c(OC)c3)no2)c1	?	0%	?	-11%	i
CCC(=O)N1CCN(c2nc3c(s2)CC(C(=O)Nc2ccc(F)cc2C)CC3)CC1 (centres undefined)	?	i	-16%	-16%	i
Fc1ccc(Nc2cc3c(cn2)CN(Cc2ccccc2)CCN3)cc1	-97%[172 µM]	?	32µM*	-21%[70.6 µM]	?
CC1(C)C[C@@H]2[C@H](C1)[C@@]1(C)C[C@]13C(O)OC[C@]3(O)[C@H]2O (some centres undefined)	.	i	.	.	.
Fc1ccc(Nc2cnc3ccc(N4CCOCC4)nn23)cc1F	?	-11%[88.5 µM]	?	0%[70.6 µM]	i
CN(c1ccccc1)c1ccc2nnc(-c3cc(C(=O)Nc4ccccn4)ccn3)n2n1	56µM*	i	?	3%[70.6 µM]	i
SMILES	HEK293 tox	GPT2 inh	3T3 cytotox	hNpr1 antagonist	FLuc inh
Cc1csc(NC(=O)c2nc3c(o2)CCN(Cc2ccc(C#N)cc2)CC3)n1	?	4%[88.5 µM]	?	?	22µM*
CN(C)c1ccc(C(=O)N[C@H]2C[C@H]3C(=O)NC[C@@H](CCC(=O)NCc4cccnc4)N3C2)cc1	-23%	i	-12%	2%	i
O=C(NCc1nc(-c2ccncc2)n[nH]1)C1CCCN(C2CCCC2)C1 (centres undefined)	1%	5%	3%	0%	i
COc1ccccc1NC(=O)Cn1c(C)cc2nc3n(c(=O)c21)CCCCC3	-21%	4%	-6%	-7%	i
O=C(NC1CCCN(c2cc(-c3ccccc3)[nH]n2)C1)c1ccccc1Cl (centres undefined)	?	-17%	?	-7%	?
COCCNC(=O)[C@H]1C[C@H](Oc2ccccc2)CN1C(=O)c1ccco1	-11%	i	i	-1%	i
Cc1cc(C)n(Cc2ccc(C(=O)N3CCC4(CC3)CCC(O)(CN(C)C)CC4)o2)n1	5%	-8%	0%	3%	i
COc1ccc(Cl)cc1C(=O)NC1CCN(c2cc(-c3cccs3)[nH]n2)CC1	?	-18%	7.9µM*	-22%	i
FC(F)(F)c1ccc(-c2cnc([C@@H]3COCCN3Cc3ccncc3)[nH]2)cc1	?	i	-25%[138 µM]	-10%[70.6 µM]	i
Cn1ncc2c(C(=O)NCc3ccc(C(F)(F)F)cc3)cc(-c3ccccc3C(F)(F)F)nc21	18µM*	.	?	.	.
Cc1c(O)cccc1C(=O)N1CCCN(Cc2ccc(F)cc2)C(C(C)C)C1 (centres undefined)	45µM*	-18%	?	-3%	i
O=[N+]([O-])c1cccc(-c2noc([C@@H]3Cc4nc[nH]c4CN3Cc3ccc(F)cc3)n2)c1	50µM*	-24%[88.5 µM]	?	?	i
CC(=O)NC1(C)CCCN(Cc2cccc(-c3ccc4c(ccn4C)c3)c2)C1 (centres undefined)	56µM*	i	79µM*	?	?
COc1cccc(N2C(=O)NC(=NC3CCCCC3)C23CCCN(Cc2ccc(F)cc2)C3)c1 (centres undefined)	?	i	40µM*	.	.
COc1ccc(C(=O)Nc2ccc([C@H]3OCC(=O)N[C@@H]3CO)cc2)cc1OC	-9%[172 µM]	-2%[88.5 µM]	-26%[174 µM]	-1%[70.6 µM]	i
COc1ccc(-c2c(C(=O)NCC(F)(F)F)nc3sccn23)cc1	-28%[172 µM]	-1%[88.5 µM]	-16%[138 µM]	.	.
CN1CCOc2c(C(=O)NCCc3cnc[nH]3)cc(-c3cccc4[nH]ccc34)cc21	?	i	89µM*	-1%[70.6 µM]	?
Cc1ccc(-c2cccc(CN3CCCC(N[S+](=O)([O-])c4ccccc4)C3)c2)cc1Cl (centres undefined)	-14%	-11%	-23%	.	.
CN(Cc1cccc(C(F)(F)F)c1)C(=O)c1ccccc1Cl	56µM*	i	89µM*	-4%[70.6 µM]	i
Cc1nn2c(c1-c1cccc3cn[nH]c13)N(C(=O)c1cccc(Cl)c1)CCC2	50µM*	i	?	-1%[70.6 µM]	i
